17 compounds from PubChem BioAssay (NCATS) can be followed below.

Each structure is given as a SMILES string. Values joined by “and” are separate entries in the source; they are usually repeats but may differ in a detail not shown here. Equal values may be shown once. Results filed as inconclusive are left out. Some of the results follow. Active and inactive are the calls of the source. Unless noted, calls follow the shape of the dose curve; as a rule, active = well fitted curve in the direction sought with a large enough effect; inconclusive = small, poorly fitted or top-dose-only effect, or another doubt; inactive = no such curve, though single readings can be large; an effect the other way counts as inactive or inconclusive.

A short description of assay [1]: qHTS profiling for inhibitors of Plasmodium falciparum (3D7) proliferation (AID 743322).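 Also: infected erythrocytes exposed to compound for 72 h before lysis; 100% = DMSO vehicle wells and 0% = 0.29 µM artemisinin.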 Particulars: P. falciparum 3D7 proliferation; at 28.7 µM (top of the series) unless noted. Summed up:
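Erythrocytes infected with P. falciparum (0.3% parasitemia, 2.5% hematocrit) incubated with compounds 72 h at 37 C, 5% CO2. Lysis with saponin/Triton buffer containing SYBR Green I, overnight at room temperature in the dark; DNA fluorescence (485/535 nm) normalised to 0.29 uM artemisinin and DMSO.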

Assay [2] in a line: qHTS profiling for inhibitors of Plasmodium falciparum (DD2) proliferation (AID 743323; call rule not given here). Particulars: lower = more inhibition; at 28.7 µM (top of the series) unless noted. Summed up: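 P. falciparum Dd2-infected erythrocytes (0.3% parasitemia, 2.5% hematocrit) exposed 72 h at 37 C, 5% CO2. Lysis with SYBR Green, overnight at room temperature, fluorescence 485/535 nm; normalized to 0.29 uM artemisinin and DMSO.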

A short description of assay [3]: qHTS profiling for inhibitors of Plasmodium falciparum (HB3) proliferation (AID 743324).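 Also: 100% = DMSO vehicle wells and 0% = artemisinin-treated control wells.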 Conditions: Plasmodium falciparum HB3 blood-stage proliferation; at 28.7 µM (top of the series) unless noted. Summed up: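 P. falciparum HB3 grown in erythrocytes (0.3% parasitemia, 2.5% hematocrit final) with compound for 72 h at 37 C, 5% CO2. Parasite DNA detected by SYBR Green after saponin/triton lysis overnight; normalized to 0.29 uM artemisinin and DMSO.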

The target of assay [4] is Cytochrome P450 2C9 (Homo sapiens) (UniProt P11712). The experiment in a line: qHTS Assay for Inhibitors and Substrates of Cytochrome P450 2C9 (AID 883). Also: potency is read from the fitted curve at half-maximal effect; nearly all actives have a fitted effect of over 60% in size. Summed up:
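CYP2C9 deoxyluciferin hydroxylation, 37C, 60 min with NADPH regeneration; 10nM enzyme, 100uM Luciferin-H (KM). Glo detection reagent stopped reaction; luminescence normalized to sulphaphenazole (57uM) full inhibition.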

Assay [5] deals with Cytochrome P450 3A4 (Homo sapiens) (UniProt P08684). The experiment in a line: qHTS Assay for Inhibitors and Substrates of Cytochrome P450 3A4 (AID 884). Also: potency is read from the fitted curve at half-maximal effect; nearly all actives have a fitted effect of over 50% in size. Summed up: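 20 nM human CYP3A4 with 25 uM Luciferin-PPXE (at KM) in 200 mM KPO4, preincubated 10 min with compound; NADPH regeneration started a 60 min RT reaction. Luciferin detected by luminescence, normalized to 57 uM ketoconazole as full inhibition.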
Cytochrome P450 3A4 (Homo sapiens), sequence (P08684 whole entry, looked up): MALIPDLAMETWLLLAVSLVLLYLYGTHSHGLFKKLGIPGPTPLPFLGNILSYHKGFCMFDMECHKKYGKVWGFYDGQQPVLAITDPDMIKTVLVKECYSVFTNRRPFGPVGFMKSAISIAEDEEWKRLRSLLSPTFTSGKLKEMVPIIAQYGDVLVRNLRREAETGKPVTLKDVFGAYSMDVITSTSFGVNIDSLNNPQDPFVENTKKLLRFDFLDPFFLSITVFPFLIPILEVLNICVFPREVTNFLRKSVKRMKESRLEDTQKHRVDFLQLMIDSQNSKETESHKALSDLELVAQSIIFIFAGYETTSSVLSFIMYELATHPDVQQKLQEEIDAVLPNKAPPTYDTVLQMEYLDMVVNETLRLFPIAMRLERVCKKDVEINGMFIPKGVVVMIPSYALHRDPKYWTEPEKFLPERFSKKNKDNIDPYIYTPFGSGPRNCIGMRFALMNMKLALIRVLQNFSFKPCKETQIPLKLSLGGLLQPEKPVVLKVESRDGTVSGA

Assay [6] has the same target. The experiment in a line: qHTS Assay for Activators of Cytochrome P450 3A4 (AID 885). Also: nearly all actives have a fitted effect of over 65% in size. The gist of the method: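 Human CYP3A4 (20 nM) with Luciferin-PPXE at 25 uM (its KM) in 200 mM KPO4; 10 min compound preincubation, then NADPH regeneration and 60 min reaction at RT. Luciferin read by luminescence; normalized to 57 uM ketoconazole full inhibition.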
Assay [7] concerns the target Cytochrome P450 2D6 (Homo sapiens) (UniProt P10635). The experiment in a line: qHTS Assay for Inhibitors and Substrates of Cytochrome P450 2D6 (AID 891). Also: potency is read from the fitted curve at half-maximal effect; nearly all actives have a fitted effect of over 60% in size. Summed up: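 Human CYP2D6 (5 nM) with 30 uM Luciferin-ME EGE (at Km) in 100 mM KPO4, compound preincubated 10 min, then NADPH regeneration system for 60 min at room temperature. Luciferin read by luminescence; normalized to 1.43 uM quinidine.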

In assay [8] the target is Cytochrome P450 2C19 (Homo sapiens) (UniProt P33261). The experiment in a line: qHTS Assay for Inhibitors and Substrates of Cytochrome P450 2C19 (AID 899). Also: potency is read from the fitted curve at half-maximal effect; nearly all actives have a fitted effect of over 60% in size. The gist of the method:
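In 50mM KPO4, the reaction held 5nM enzyme and KM-level (10uM) Luciferin-H EGE; it ran 60 min at 37C after NADPH regeneration and a 10 min compound preincubation. Luminescence values were scaled to 57uM ketoconazole as complete inhibition.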

Assay [9] can be described thus: qHTS assay for small molecule disruptors of the mitochondrial membrane potential - 1 hr assay (AID 651754; calls by dose curve; also: potency is read from the fitted curve at half-maximal effect; nearly all actives have a fitted effect of over 35% in size). Summed up: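 HepG2 cells, attached overnight, were exposed to compound for 1 hr at 37C, then stained 30 min with a potentiometric dye. Ratio of red aggregate (590nm) to green monomer (535nm) fluorescence reports membrane potential; collapse shifts signal toward green.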

Assay [10] is described as follows: qHTS assay for small molecule disruptors of the mitochondrial membrane potential - 5 hr assay (AID 651755; calls by dose curve; also: potency is read from the fitted curve at half-maximal effect; nearly all actives have a fitted effect of over 40% in size). Summed up:
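HepG2 cells, attached overnight at 37C, were exposed to compound or DMSO for 5 hr at 37C, 5% CO2. Mito-MPS dye was then added for 30 min, and fluorescence read at 490/535 nm (monomers) and 540/590 nm (aggregates).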

The target of assay [11] is Nuclear receptor ROR-gamma (Homo sapiens) (UniProt P51449). The experiment in a line: qHTS assay for small molecule antagonists of the retinoid-related orphan receptor gamma (ROR-gamma) signaling pathway (AID 651802).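 Also: luciferase reporter luminescence driven by ROR response element; % is scaled to controls: 0 for no effect and ±100 for the full control effect; nearly all actives have a fitted effect of over 60% in size.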 The gist of the method: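 CHO cells with TET-inducible ROR-gamma and RORE-luciferase reporter, dosed then doxycycline-induced. After 16 h at 37C, One-Glo luminescence read; decreased signal indicates antagonism.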
Nuclear receptor ROR-gamma (Homo sapiens), sequence (P51449 whole entry, looked up): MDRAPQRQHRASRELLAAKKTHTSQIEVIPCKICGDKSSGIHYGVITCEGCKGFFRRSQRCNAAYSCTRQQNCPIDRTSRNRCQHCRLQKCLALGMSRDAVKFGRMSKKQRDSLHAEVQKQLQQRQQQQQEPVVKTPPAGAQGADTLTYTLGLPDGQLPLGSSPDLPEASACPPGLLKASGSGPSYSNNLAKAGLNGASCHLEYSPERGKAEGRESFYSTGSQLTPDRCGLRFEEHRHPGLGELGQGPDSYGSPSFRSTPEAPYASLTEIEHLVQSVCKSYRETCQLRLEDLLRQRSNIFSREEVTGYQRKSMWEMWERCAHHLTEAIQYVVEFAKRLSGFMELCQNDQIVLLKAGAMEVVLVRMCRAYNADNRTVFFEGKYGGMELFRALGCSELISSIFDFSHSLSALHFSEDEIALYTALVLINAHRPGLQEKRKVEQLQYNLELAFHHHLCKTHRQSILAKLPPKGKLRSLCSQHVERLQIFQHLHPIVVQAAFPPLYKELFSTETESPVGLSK

Assay [12] is described as follows: qHTS Assay for Identifying Gametocytocidal Compounds (AID 743244). Also: potency is read from the fitted curve at half-maximal effect.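 As to max response: % is scaled to controls: 0 for no effect and ±100 for the full control effect; actives lower the fluorescent signal which means gametocytes are killed.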 Conditions: P. falciparum 3D7 stage III-V gametocytes, alamarBlue, 72 h; max response: stronger effect = lower value. Summed up: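 Stage III–V gametocytes of P. falciparum 3D7 were seeded at 20,000 cells/well onto pre-dispensed compounds. After 72 h, 37 °C, 5% CO2, alamarBlue was added for another 24 h.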

For assay [13], the target named is DNA polymerase eta (Homo sapiens) (UniProt Q9Y253). The experiment in a line: qHTS for Inhibitors of Polymerase Eta: Confirmatory Assay for Cherry-picked Compounds (AID 720502). Also: potency is read from the fitted curve at half-maximal effect. Particulars: Pol eta primer extension, TAMRA/BHQ fluorescence, 10 min. The gist of the method: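 Readout: TAMRA dequenching, ex 525/em 598 nm, read at 0 and 10 min. Enzyme: 10 nM human Pol eta, preincubated with compound 15 min RT. Substrate: 50 nM final annealed primer/reporter/template duplex.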

The target of assay [14] is Tyrosine-protein kinase Yes (Homo sapiens) (UniProt P07947). The experiment in a line: qHTS for small molecule inhibitors of Yes1 kinase: Primary Screen (AID 686947). Particulars: Yes1 kinase biochemical qHTS inhibition. The gist of the method:
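Yes1 (4 nM) preincubated 20 min with compound, then 60 min room-temperature reaction with 0.1 mM ATP and 0.3 mg/mL poly(E4Y) in pH 7.5 Tris, 10 mM MgCl2. ADP measured by ADP-Glo luminescence, normalised to enzyme/no-enzyme controls.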

A short description of assay [15]: qHTS for small molecule inhibitors of Yes1 kinase: Counter Assay (AID 686950).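 Also: no kinase present so only ADP-Glo detection of a fixed ADP amount is tested; luminescence from ADP-Glo reporting ADP in a fixed ATP and ADP mixture; 0% = DMSO wells with ATP plus ADP and -100% = ATP-only wells without ADP.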 Summed up:
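Enzyme-free ADP-Glo interference check: compounds were preincubated 20 min in buffer, then an ATP/ADP mix (0.08 mM ATP, 0.02 mM ADP final) was added for 60 min at room temperature before two-step ADP-Glo luminescence detection.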

For assay [16], the target named is Bifunctional 3'-5' exonuclease/ATP-dependent helicase WRN (Homo sapiens) (UniProt Q14191). The experiment in a line: qHTS for Inhibitors of WRN Helicase: Confirmatory Assay for Cherry-picked Compounds. (AID 720497). Also: nearly all actives have a fitted effect of over 65% in size. The gist of the method: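 WRN (20 nM) was preincubated 15 min at RT with compound, then started with 100 nM forked duplex oligonucleotide and 2 mM ATP. Unwinding was read kinetically by red fluorescence (ex 525/em 598 nm), normalized to enzyme-free and uninhibited controls.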
Bifunctional 3'-5' exonuclease/ATP-dependent helicase WRN (Homo sapiens), sequence (Q14191 whole entry, looked up): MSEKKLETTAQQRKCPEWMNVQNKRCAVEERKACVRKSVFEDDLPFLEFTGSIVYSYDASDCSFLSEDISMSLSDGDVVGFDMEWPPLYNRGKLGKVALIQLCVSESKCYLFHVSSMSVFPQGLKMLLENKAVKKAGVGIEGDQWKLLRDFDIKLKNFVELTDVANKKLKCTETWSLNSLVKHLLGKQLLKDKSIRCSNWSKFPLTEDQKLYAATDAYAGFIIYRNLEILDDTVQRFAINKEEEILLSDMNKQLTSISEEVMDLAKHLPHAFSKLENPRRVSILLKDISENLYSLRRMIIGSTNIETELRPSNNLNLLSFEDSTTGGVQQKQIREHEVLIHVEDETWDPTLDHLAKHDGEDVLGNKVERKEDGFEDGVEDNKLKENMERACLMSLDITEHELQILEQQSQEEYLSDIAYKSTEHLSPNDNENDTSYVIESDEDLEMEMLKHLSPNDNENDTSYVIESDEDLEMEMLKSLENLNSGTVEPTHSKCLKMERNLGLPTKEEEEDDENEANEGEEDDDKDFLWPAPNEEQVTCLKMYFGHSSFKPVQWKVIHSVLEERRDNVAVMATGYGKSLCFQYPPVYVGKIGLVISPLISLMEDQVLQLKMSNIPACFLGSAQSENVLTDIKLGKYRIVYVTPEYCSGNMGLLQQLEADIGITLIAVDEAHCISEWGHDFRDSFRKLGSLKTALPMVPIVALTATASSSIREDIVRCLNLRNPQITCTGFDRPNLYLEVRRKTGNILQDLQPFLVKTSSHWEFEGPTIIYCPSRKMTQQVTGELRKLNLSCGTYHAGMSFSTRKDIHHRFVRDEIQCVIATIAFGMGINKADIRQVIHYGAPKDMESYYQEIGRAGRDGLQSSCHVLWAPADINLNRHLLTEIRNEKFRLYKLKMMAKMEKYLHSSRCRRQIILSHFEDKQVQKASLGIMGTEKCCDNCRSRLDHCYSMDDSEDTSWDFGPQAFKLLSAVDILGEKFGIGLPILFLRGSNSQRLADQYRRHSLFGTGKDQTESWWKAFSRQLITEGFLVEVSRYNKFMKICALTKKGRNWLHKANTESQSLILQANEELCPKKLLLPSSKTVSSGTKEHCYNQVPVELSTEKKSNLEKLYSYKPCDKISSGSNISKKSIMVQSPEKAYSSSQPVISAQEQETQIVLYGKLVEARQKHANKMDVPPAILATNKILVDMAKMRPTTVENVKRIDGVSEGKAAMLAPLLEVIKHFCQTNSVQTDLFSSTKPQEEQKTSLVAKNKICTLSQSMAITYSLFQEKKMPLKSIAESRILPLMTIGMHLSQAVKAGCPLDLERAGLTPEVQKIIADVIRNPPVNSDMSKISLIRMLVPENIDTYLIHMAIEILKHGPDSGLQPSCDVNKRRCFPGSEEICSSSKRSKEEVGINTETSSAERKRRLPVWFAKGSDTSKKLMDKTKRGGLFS

Assay [17] is described as follows: qHTS for Inhibitors of WRN Helicase: Thiazole Orange DNA Binding Counterscreen (AID 720499). The gist of the method: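 Thiazole orange displacement counterscreen: compounds added to 50 nM unlabeled DNA with 100 nM ThO. Fluorescence (ex 480, em 530 nm) read after 15 min at room temperature; activity flags nonspecific DNA binding.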
For assay [18], the target named is RecQ-like DNA helicase BLM (Homo sapiens) (UniProt P54132). The experiment in a line: qHTS for Inhibitors of WRN Helicase: BLM Helicase Counterscreen for WRN Inhibitors (AID 720503). The gist of the method: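 BLM at 1 nM was preincubated with compound for 15 min at room temperature in 25 mM Tris-HCl pH 8.0, 50 mM NaCl, 2 mM MgCl2, 1 mM DTT and 0.01% Tween-20. Unwinding was started with 100 nM DNA and 2 mM ATP (final). Fluorescence (ex 525/em 598 nm) was read twice, 15 min apart, and normalized to enzyme-free and DMSO controls.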

Cytochrome P450 2C9 (Homo sapiens), sequence (P11712 whole entry, looked up): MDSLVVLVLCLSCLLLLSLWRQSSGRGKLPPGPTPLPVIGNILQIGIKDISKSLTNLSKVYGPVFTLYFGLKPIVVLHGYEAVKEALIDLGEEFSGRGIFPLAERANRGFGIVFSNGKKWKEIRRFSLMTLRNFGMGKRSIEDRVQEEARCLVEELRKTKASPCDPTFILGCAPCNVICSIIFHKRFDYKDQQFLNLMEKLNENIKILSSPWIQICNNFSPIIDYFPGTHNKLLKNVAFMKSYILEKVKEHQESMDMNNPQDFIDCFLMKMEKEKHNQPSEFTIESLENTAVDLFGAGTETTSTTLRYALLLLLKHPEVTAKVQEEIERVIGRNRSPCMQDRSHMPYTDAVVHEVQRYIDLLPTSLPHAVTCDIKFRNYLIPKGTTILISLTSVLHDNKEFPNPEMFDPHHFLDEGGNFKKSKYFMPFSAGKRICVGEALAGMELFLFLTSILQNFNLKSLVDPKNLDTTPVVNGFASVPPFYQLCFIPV
Cytochrome P450 2D6 (Homo sapiens), sequence (P10635 whole entry, looked up): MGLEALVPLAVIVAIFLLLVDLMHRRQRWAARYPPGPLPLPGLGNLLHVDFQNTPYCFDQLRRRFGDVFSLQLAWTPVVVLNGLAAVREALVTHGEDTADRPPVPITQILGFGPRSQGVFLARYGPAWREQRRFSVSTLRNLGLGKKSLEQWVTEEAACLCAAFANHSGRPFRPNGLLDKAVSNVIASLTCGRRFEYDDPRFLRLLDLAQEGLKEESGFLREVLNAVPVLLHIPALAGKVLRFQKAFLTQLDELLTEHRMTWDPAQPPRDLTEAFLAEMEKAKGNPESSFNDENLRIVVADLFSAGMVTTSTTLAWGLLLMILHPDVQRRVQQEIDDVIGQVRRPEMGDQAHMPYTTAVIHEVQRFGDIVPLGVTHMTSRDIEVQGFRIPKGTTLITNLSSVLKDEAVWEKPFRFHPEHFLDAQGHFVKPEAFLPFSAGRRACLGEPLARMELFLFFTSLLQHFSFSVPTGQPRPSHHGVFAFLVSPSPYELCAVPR
Cytochrome P450 2C19 (Homo sapiens), sequence (P33261 whole entry, looked up): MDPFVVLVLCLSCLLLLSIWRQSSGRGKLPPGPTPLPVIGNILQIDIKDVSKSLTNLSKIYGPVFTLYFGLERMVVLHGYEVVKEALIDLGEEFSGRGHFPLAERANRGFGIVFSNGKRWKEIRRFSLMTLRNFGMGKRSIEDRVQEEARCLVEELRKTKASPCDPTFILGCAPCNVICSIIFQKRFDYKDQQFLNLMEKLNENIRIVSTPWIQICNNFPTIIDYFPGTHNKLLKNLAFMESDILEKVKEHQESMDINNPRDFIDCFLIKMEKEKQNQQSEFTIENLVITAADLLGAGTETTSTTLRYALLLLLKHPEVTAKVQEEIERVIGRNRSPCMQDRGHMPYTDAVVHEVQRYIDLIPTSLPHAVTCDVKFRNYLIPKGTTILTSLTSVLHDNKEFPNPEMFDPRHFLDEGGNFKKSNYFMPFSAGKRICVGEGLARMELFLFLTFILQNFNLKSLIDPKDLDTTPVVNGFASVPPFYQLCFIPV
Tyrosine-protein kinase Yes (Homo sapiens), sequence (P07947 whole entry, looked up): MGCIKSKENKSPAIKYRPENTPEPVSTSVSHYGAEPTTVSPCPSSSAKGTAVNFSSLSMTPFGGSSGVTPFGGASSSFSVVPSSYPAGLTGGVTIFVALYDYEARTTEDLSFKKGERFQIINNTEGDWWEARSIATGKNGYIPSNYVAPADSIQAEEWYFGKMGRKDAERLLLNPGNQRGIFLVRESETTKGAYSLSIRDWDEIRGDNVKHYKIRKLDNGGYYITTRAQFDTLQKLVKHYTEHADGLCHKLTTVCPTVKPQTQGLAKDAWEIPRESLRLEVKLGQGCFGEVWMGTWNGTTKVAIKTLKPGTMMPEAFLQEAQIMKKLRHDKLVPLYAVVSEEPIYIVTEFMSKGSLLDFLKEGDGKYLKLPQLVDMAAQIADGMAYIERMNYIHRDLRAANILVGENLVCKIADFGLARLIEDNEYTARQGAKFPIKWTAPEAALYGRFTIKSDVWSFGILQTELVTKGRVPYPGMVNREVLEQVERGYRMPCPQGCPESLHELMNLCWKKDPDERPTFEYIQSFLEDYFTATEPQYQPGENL

In the case of `O=C1C(=O)c2ccccc2C(O)=C1C1CCC2(CC1)OOC1(O2)C2CC3CC(C2)CC1C3` (stereo not drawn), the remaining parasite growth % (stronger effect = lower value) in assay [1] stood at 0.339%. Moreover, in [2], the activity, percent of control was -0.0523%. The same compound registered a remaining proliferation (% of control), lower = more inhibition in [3] of 0.423%.

Consider `COc1c(-c2ccccc2)oc2c(ccc3occc32)c1=O`, for which the Potency was 1 µM (active) in assay [4], 3.16 µM (active) in assay [5], 10 µM (active) in assay [7] and 3.98 µM (active) in assay [8]. The Potency result in assay [6] was “inactive”.

For the compound `CC(C)C[C@H](NC(=O)N1CCCCCC1)C(=O)N[C@H](Cc1cn(C)c2ccccc12)C(=O)N[C@H](Cc1ccccn1)C(=O)O`, in assay [4], the Potency was 6.31 µM (active).

Regarding `Cc1c(N)cccc1N`, the Potency result in assay [6] and in assay [11] was “inactive” throughout. Moreover, the Potency in assay [9] and in [10] was 37.6 µM (active) throughout.

`CCC(C(=O)O)C1OC(C(C)C(O)C(C)C(=O)C(CC)C2OC3(C=CC(O)C4(CCC(C)(C5CCC(O)(CC)C(C)O5)O4)O3)C(C)CC2C)C(C)CC1C` (stereo not drawn): the Potency in [12] is 60.5 nM (active).

On to `O=C1NC(=O)N(c2ccc(F)cc2)C(=O)/C1=C/c1ccc2c(c1)CCCN2Cc1ccccc1`, for which the Potency in [13] is 84.9 µM (active).

Regarding `COC(C(=O)C(O)C(C)O)C1Cc2cc3cc(OC4CC(OC5CC(O)C(O)C(C)O5)C(O)C(C)O4)c(C)c(O)c3c(O)c2C(=O)C1OC1CC(OC2CC(OC3CC(C)(O)C(O)C(C)O3)C(O)C(C)O2)C(O)C(C)O1` (stereo not drawn), the Potency in assay [12] was 1120 nM (active).

In the case of `CC[C@@]1([C@@H]2O[C@@H]([C@H]3O[C@@](O)(CO)[C@H](C)C[C@@H]3C)C[C@@H]2C)CC[C@H]([C@]2(C)CC[C@]3(C[C@H](O)[C@@H](C)[C@@H]([C@@H](C)[C@@H](OC)[C@H](C)C(=O)O)O3)O2)O1` (stereo in doubt), in [12], the Potency was 891 nM (active) and 166 nM (active).

Consider `CNC(=O)Oc1cc(C)c(C=Cc2cncc(C(=O)NC)c2)c(C)c1`, for which the Potency in assay [14] was 0.654 µM (active). The call in [15] was inactive.

On to `COC12CC[C@@]3(C[C@@H]1C(C)(O)C(C)(C)C)[C@H]1Cc4ccc(O)c5c4[C@@]3(CCN1CC1CC1)[C@H]2O5` (stereo partly drawn), for which, in assay [12], the Potency was 31600 nM (active).

On to `CN(C)C(=O)CCSC(SCCC(=O)O)c1cccc(/C=C/c2ccc3ccc(Cl)cc3n2)c1` (stereo not drawn), for which, in assay [12], the max response is 41.4% (inactive).

For the compound `CCCCN(CCCC)CCC(OC(=O)O[C@@H]1CCC[C@]2(C1)OOC1(O2)C2CC3CC(C2)CC1C3)c1cc2c(Cl)cc(Cl)cc2c2cc(C(F)(F)F)ccc12` (stereo partly drawn), the remaining parasite growth % (stronger effect = lower value) in assay [1] is -0.394%. Besides, the activity, percent of control in assay [2] was determined as 0.0994%. The same compound had a remaining proliferation (% of control), lower = more inhibition in [3] of 0.359%.

Take `c1c[nH]cn1`: the Potency entry in [11] was “inactive”.

`COC(=O)C[C@](O)(CCCC(C)(C)O)C(=O)O[C@@H]1C(OC)=CC23CCCN2CCc2cc4c(cc2[C@H]13)OCO4` (stereo partly drawn): the Potency in assay [12] was 83.3 nM (active).

`O=C(O)COc1ccccc1/C=C1\C(=O)NC(=O)N(CCC2=CCCCC2)C1=O`: the result in [16], in [17] and in [18] was inactive.

`C[C@H]1[C@@H](CCC(=O)Nc2ccc(F)cc2)O[C@@H]2O[C@]3(C)CC[C@@H]4[C@H](C)CC[C@@H]1[C@@]24OO3`: in assay [1], the remaining parasite growth % (stronger effect = lower value) is -0.086%. In addition, in [2], the activity, percent of control was 0.199%. Besides, in assay [3], the remaining proliferation (% of control), lower = more inhibition was 0.121%.

Turning to `C=Cc1c(C)c2cc3nc(cc4[nH]c(cc5nc(cc1[nH]2)C(C)=C5CCC(=O)OC)c(CCC(=O)O)c4C)[C@@]1(C)C3=CC=C(C(=O)OC)[C@H]1C(=O)OC`, the Potency in [12] was 894 nM (active).
